Measurements as given in the supplement of paper PMC4466140.

These binders were tested against CaNbp2 (assay: SPOT peptide array binding signal intensity (averaged, normalized) (arbitrary units (background-subtracted, floor 0; scale differs between SH3 domains)); higher = stronger binding of the SH3 domain to the peptide).
Experimental: (§1)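 GST-tagged SH3 domains from S. cerevisiae (Sc), A. gossypii (Ag), C. albicans (Ca) and S. pombe (Sp) were incubated at 10 ug/ml overnight at 4 C on cellulose SPOT membranes carrying 292 synthetic 15-mer peptides mined from the S. cerevisiae proteome (cysteines replaced by serines). Binding was detected with anti-GST antibody, HRP secondary and chemiluminescence, quantified with Genespotter, and reported as normalized spot intensities averaged over biological replicates.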

| Binder | SPOT peptide array binding signal intensity |
| --- | --- |
| KRKRRLPVSEDTNTK | 255 |

The binders below were run against CaRvs167 in the same assay as above.
Experimental: as §1

| Binder | SPOT peptide array binding signal intensity |
| --- | --- |
| KRKRRLPVSEDTNTK | 8.67 |

The binders below were run against CaRvs167-3 in the same assay as above.
Experimental: as §1

| Binder | SPOT peptide array binding signal intensity |
| --- | --- |
| KRKRRLPVSEDTNTK | 9.75 |

The binders below were run against CaSho1 in the same assay as above.
Experimental: as §1

| Binder | SPOT peptide array binding signal intensity |
| --- | --- |
| KRKRRLPVSEDTNTK | 288 |

The binders below were run against CaSla1-D1-D2 in the same assay as above.
Experimental: as §1

| Binder | SPOT peptide array binding signal intensity |
| --- | --- |
| KRKRRLPVSEDTNTK | 8 |

These binders were tested against CaSla1-D3 in the same assay as above.
Experimental: as §1

| Binder | SPOT peptide array binding signal intensity |
| --- | --- |
| KRKRRLPVSEDTNTK | 8.75 |

These binders were tested against ScAbp1 in the same assay as above.
Experimental: as §1

| Binder | SPOT peptide array binding signal intensity |
| --- | --- |
| KRKRRLPVSEDTNTK | 30 |

What follows are binders tested against ScBbc1 in the same assay as above.
Experimental: as §1

| Binder | SPOT peptide array binding signal intensity |
| --- | --- |
| KRKRRLPVSEDTNTK | 30 |

Each binder was assayed against ScBem1-D1 in the same assay as above.
Experimental: as §1

| Binder | SPOT peptide array binding signal intensity |
| --- | --- |
| KRKRRLPVSEDTNTK | 183 |

The binders below were run against ScBzz1-D1 in the same assay as above.
Experimental: as §1

| Binder | SPOT peptide array binding signal intensity |
| --- | --- |
| KRKRRLPVSEDTNTK | 15.5 |

These binders were tested against ScBzz1-D2 in the same assay as above.
Experimental: as §1

| Binder | SPOT peptide array binding signal intensity |
| --- | --- |
| KRKRRLPVSEDTNTK | 16.5 |

Each binder was assayed against ScCyk3 in the same assay as above.
Experimental: as §1

| Binder | SPOT peptide array binding signal intensity |
| --- | --- |
| KRKRRLPVSEDTNTK | 143 |

These binders were tested against ScFus1 in the same assay as above.
Experimental: as §1

| Binder | SPOT peptide array binding signal intensity |
| --- | --- |
| KRKRRLPVSEDTNTK | 298 |

Each binder was assayed against ScHof1 in the same assay as above.
Experimental: as §1

| Binder | SPOT peptide array binding signal intensity |
| --- | --- |
| KRKRRLPVSEDTNTK | 3.5 |

What follows are binders tested against ScHse1 in the same assay as above.
Experimental: as §1

| Binder | SPOT peptide array binding signal intensity |
| --- | --- |
| KRKRRLPVSEDTNTK | 1340 |

What follows are binders tested against ScLsb1 in the same assay as above.
Experimental: as §1

| Binder | SPOT peptide array binding signal intensity |
| --- | --- |
| KRKRRLPVSEDTNTK | 1.5 |

Each binder was assayed against ScLsb2 in the same assay as above.
Experimental: as §1

| Binder | SPOT peptide array binding signal intensity |
| --- | --- |
| KRKRRLPVSEDTNTK | 11 |

Each binder was assayed against ScLsb3 in the same assay as above.
Experimental: as §1

| Binder | SPOT peptide array binding signal intensity |
| --- | --- |
| KRKRRLPVSEDTNTK | 562 |

These binders were tested against ScLsb4 in the same assay as above.
Experimental: as §1

| Binder | SPOT peptide array binding signal intensity |
| --- | --- |
| KRKRRLPVSEDTNTK | 16 |

These binders were tested against ScMyo3 in the same assay as above.
Experimental: as §1

| Binder | SPOT peptide array binding signal intensity |
| --- | --- |
| KRKRRLPVSEDTNTK | 5.75 |

The binders below were run against ScMyo5 in the same assay as above.
Experimental: as §1

| Binder | SPOT peptide array binding signal intensity |
| --- | --- |
| KRKRRLPVSEDTNTK | 6.75 |

Each binder was assayed against ScNbp2 in the same assay as above.
Experimental: as §1

| Binder | SPOT peptide array binding signal intensity |
| --- | --- |
| KRKRRLPVSEDTNTK | 210 |

These binders were tested against ScPex13 in the same assay as above.
Experimental: as §1

| Binder | SPOT peptide array binding signal intensity |
| --- | --- |
| KRKRRLPVSEDTNTK | 0.5 |

What follows are binders tested against ScRvs167 in the same assay as above.
Experimental: as §1

| Binder | SPOT peptide array binding signal intensity |
| --- | --- |
| KRKRRLPVSEDTNTK | 16.3 |

Each binder was assayed against ScSho1 in the same assay as above.
Experimental: as §1

| Binder | SPOT peptide array binding signal intensity |
| --- | --- |
| KRKRRLPVSEDTNTK | 808 |

What follows are binders tested against ScSla1-D1-D2 in the same assay as above.
Experimental: as §1

| Binder | SPOT peptide array binding signal intensity |
| --- | --- |
| KRKRRLPVSEDTNTK | 261 |

The binders below were run against ScSla1-D3 in the same assay as above.
Experimental: as §1

| Binder | SPOT peptide array binding signal intensity |
| --- | --- |
| KRKRRLPVSEDTNTK | 103 |

These binders were tested against SpAbp1-D1 in the same assay as above.
Experimental: as §1

| Binder | SPOT peptide array binding signal intensity |
| --- | --- |
| KRKRRLPVSEDTNTK | 214 |

The binders below were run against SpBbc1 in the same assay as above.
Experimental: as §1

| Binder | SPOT peptide array binding signal intensity |
| --- | --- |
| KRKRRLPVSEDTNTK | 3 |

The binders below were run against SpBzz1-D1 in the same assay as above.
Experimental: as §1

| Binder | SPOT peptide array binding signal intensity |
| --- | --- |
| KRKRRLPVSEDTNTK | 40 |

The binders below were run against SpBzz1-D2 in the same assay as above.
Experimental: as §1

| Binder | SPOT peptide array binding signal intensity |
| --- | --- |
| KRKRRLPVSEDTNTK | ≤ 0 |

These binders were tested against SpCyk3 in the same assay as above.
Experimental: as §1

| Binder | SPOT peptide array binding signal intensity |
| --- | --- |
| KRKRRLPVSEDTNTK | 6.5 |

These binders were tested against SpHof1 in the same assay as above.
Experimental: as §1

| Binder | SPOT peptide array binding signal intensity |
| --- | --- |
| KRKRRLPVSEDTNTK | 150 |

What follows are binders tested against SpHof1-2 in the same assay as above.
Experimental: as §1

| Binder | SPOT peptide array binding signal intensity |
| --- | --- |
| KRKRRLPVSEDTNTK | 12 |

Each binder was assayed against SpHof1-3 in the same assay as above.
Experimental: as §1

| Binder | SPOT peptide array binding signal intensity |
| --- | --- |
| KRKRRLPVSEDTNTK | 602 |

What follows are binders tested against SpHse1 in the same assay as above.
Experimental: as §1

| Binder | SPOT peptide array binding signal intensity |
| --- | --- |
| KRKRRLPVSEDTNTK | 391 |

What follows are binders tested against SpLsb1 in the same assay as above.
Experimental: as §1

| Binder | SPOT peptide array binding signal intensity |
| --- | --- |
| KRKRRLPVSEDTNTK | 5.75 |

The binders below were run against SpLsb4 in the same assay as above.
Experimental: as §1

| Binder | SPOT peptide array binding signal intensity |
| --- | --- |
| KRKRRLPVSEDTNTK | 268 |

Each binder was assayed against SpMyo1 in the same assay as above.
Experimental: as §1

| Binder | SPOT peptide array binding signal intensity |
| --- | --- |
| KRKRRLPVSEDTNTK | 3.5 |

The binders below were run against SpNbp2 in the same assay as above.
Experimental: as §1

| Binder | SPOT peptide array binding signal intensity |
| --- | --- |
| KRKRRLPVSEDTNTK | 331 |

These binders were tested against SpPex13 in the same assay as above.
Experimental: as §1

| Binder | SPOT peptide array binding signal intensity |
| --- | --- |
| KRKRRLPVSEDTNTK | 8.5 |

What follows are binders tested against SpRvs167 in the same assay as above.
Experimental: as §1

| Binder | SPOT peptide array binding signal intensity |
| --- | --- |
| KRKRRLPVSEDTNTK | 2.83 |

These binders were tested against SpSla1-D1-D2 in the same assay as above.
Experimental: as §1

| Binder | SPOT peptide array binding signal intensity |
| --- | --- |
| KRKRRLPVSEDTNTK | ≤ 0 |

Each binder was assayed against SpSla1-D3 in the same assay as above.
Experimental: as §1

| Binder | SPOT peptide array binding signal intensity |
| --- | --- |
| KRKRRLPVSEDTNTK | 6 |
